The entries come from a sample that favours hits as a whole.
12-LOX inh – inhibitors of human 12S-lipoxygenase ALOX12 | P18054 | purified 12hLO, xylenol orange hydroperoxide absorbance | Potency, µM (titrated, usually from 108 µM), actives largely listed as inhibitors | 580,000 tested, 1.1% active
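Hydroperoxide product was detected by ferrous iron/xylenol orange as the 573 to 405 nm absorbance ratio. Arachidonic acid at 40 uM (final) was turned over for 30 min at room temperature by 150 nM human 12hLO, pH 7.0 Hepes buffer, after 15 min compound preincubation.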
HT1080 IDH1KD tx – kills HT-1080 cells with IDH1 knockdown | AID 686971 | Potency, µM (titrated, usually from 46.1 µM), actives largely listed as cytotoxic | 360,000 tested, 2% active | HT-1080 IDH1 knockdown viability, ATP luminescence, 48 h
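After a 2 h attachment period, IDH1KD HT-1080 cells took pin-transferred compound for 48 h at 37 °C; ATP-based luminescence after 10 min room-temperature reagent incubation reported viability.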
DT40 TDP1 CPT – DT40-hTDP1 cell growth loss with CPT; chicken DT40 Tdp1-/-;hTDP1 cells + 20 nM CPT, ATP luminescence, 48 h; Potency, µM (doses to about 46.2 µM), usual class: inhibitors; 420,000 tested, 12% active; also: nearly all actives have a fitted effect of over 55% in size
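Chicken DT40 Tdp1-/- cells complemented with human TDP1, 400 cells/well, exposed to compounds plus 20 nM camptothecin for at least 48 h at 37 C; viability read as ATP content by CellTiter-Glo luminescence.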
TDP1 cell noCPT – qHTS for Inhibitors of human tyrosyl-DNA phosphodiesterase 1 (TDP1): qHTS in cells in absence of CPT; DT40 Tdp1-/- hTDP1 cells, no CPT, ATP luminescence, 48 h; Potency, µM (highest dose often 46.2 µM), hits mostly inhibitors; 420,000 tested, 15% active; AID 686978, 2013; also: nearly all actives have a fitted effect of over 55% in size
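Seeded 400 DT40-hTDP1 cells/well (vehicle DMSO, no 20 nM CPT); pinned compounds; ≥48 hr at 37 °C; CellTiter-Glo luminescence as viability measure.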
IL-1B inflam inh – inhibitors of inflammasome signaling (IL-1 beta secretion); THP-1 LPS/ATP IL-1B secretion, AlphaLISA, 16 h; stronger effect = lower value; activity change, % at 57.5 µM; 360,000 tested, 4.7% active; in the data active = activity change below about -50%; inconclusive = mostly about -30% to -49%
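THP-1 cells pretreated 1 hr with compounds (up to 57.5 uM final), then stimulated with LPS (250 ng/mL final) plus ATP (1.25 mM final); secreted IL-1B measured by AlphaLISA after 16 hr, decreased signal indicating inhibition.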
HT1080-NT tox – kills 2HG-producing HT-1080-NT fibrosarcoma cells. AID 686970. Potency, µM (doses to about 46.1 µM), most hits filed as cytotoxic. HT-1080-NT fibrosarcoma viability, CellTiter-Glo ATP luminescence, 48 h. 360,000 tested, 1.6% active;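 also: NT is the 2HG producing partner of a matched IDH1 knockdown line; nearly all actives have a fitted effect of over 55% in size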
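Viability of the 2HG-overproducing fibrosarcoma line after 48 hours of compound exposure at 37 degrees C was determined by luminescence with CellTiter-Glo, and concentration-effect curves were then fitted and categorized.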
Numbers stand for hits; . = inactive; ? = inconclusive; / = not tested or not shown; ! = not confirmed by another sample; [ ] = remark or other dose. Unless noted, calls follow the shape of the dose curve; as a rule, active = well fitted curve in the direction sought with a large enough effect; inconclusive = small, poorly fitted or top-dose-only effect, or another doubt; inactive = no such curve, though single readings can be large; an effect the other way counts as inactive or inconclusive.

SMILES	12-LOX inh	HT1080 IDH1KD tx	DT40 TDP1 CPT	TDP1 cell noCPT	IL-1B inflam inh	HT1080-NT tox
O=C(CSC1=NCCN1)Nc1cccc(C(F)(F)F)c1	.	26µM	21µM	?	-99	.
CC(C)c1ccc(CN2CCc3ncc(C(=O)NCc4ccccc4)n3CC2)cc1	.	/	/	/	/	/
CCCCNC(=O)Cn1ncc2c(C)n(Cc3cccc(Cl)c3)c(C)c2c1=O	.	/	23µM	21µM	/	/
O=C(NCc1ccco1)c1ccc(-c2ccc3nccn3c2)cc1	?	?	23µM	?	-101	.
Cc1nn(C)c(C)c1CCN(C)C(=O)C12CCCC=C1N(C1CCCC1)C(=O)CC2 (stereo not drawn)	.	/	/	/	/	/
CCOC(=O)C(C)On1c(-c2ccccc2)nc2ccc([N+](=O)[O-])cc21 (stereo not drawn)	?	.	?	18.4µM	.	.
COc1ccc(NC(=S)N(CCc2c(C)[nH]c3ccc(C)cc23)Cc2cccs2)cc1	?	?	16µM	?	-56	.
CCOC(=O)c1cc2ccccc2n1CCN(CC)CC	.	.	.	.	.	.
O=C(c1ccc(Cl)cc1)N1CCN2C(=O)N(C3CCOCC3)C[C@H]2C1	.	/	/	/	/	/
COC(=O)[C@H](Cc1ccccc1)NCCCn1cnc(C(=O)Nc2ccc(C)c(C)c2)n1	.	.	?	18.4µM	.	.
Cc1cccc[n+]1C1C(c2ccc([N+](=O)[O-])cc2)C(C#N)=C(C(=C=[N-])C#N)NC1(O)C1CC1 (stereo not drawn)	.	.	.	.	.	.
CC(c1ccco1)N(C(=O)c1ccccc1F)c1ccccn1 (stereo not drawn)	.	.	.	.	.	.
CCC(CNC(=O)c1nn(-c2ccccc2)c(=O)c2ccccc12)c1ccccc1 (stereo not drawn)	.	/	/	/	/	/
N#Cc1ccc(C(=O)N2CCC(n3cc(-c4nc(C5CC5)no4)nn3)C2)cc1 (stereo not drawn)	.	/	/	/	/	/
Cc1ccc(CN(C(=O)c2ccc(Cl)c([N+](=O)[O-])c2)C2CCS(=O)(=O)C2)o1 (stereo not drawn)	.	.	.	.	-94.8	.
CC(C)(CNc1ccc([N+](=O)[O-])cc1C#N)N1CCOCC1	.	.	.	.	.	.
Cc1sc(N2CC(C(=O)OCC(=O)c3ccc(Br)cc3)CC2=O)nc1-c1ccccc1 (stereo not drawn)	.	/	/	/	/	/
Cc1ccc(NC(=O)CN(c2cc(C)cc(C)c2)S(=O)(=O)c2c(C)noc2C)nc1	.	.	?	?	.	.
CCCc1cnc2c(c1SCC(=O)Nc1ccc(C)c(Cl)c1)c(=O)n(C)c(=O)n2C	.	/	18.4µM	?	/	/
Cc1ccc(-n2ncc3c(=O)n(CC(=O)NCc4ccco4)cnc32)cc1	.	.	?	23.1µM	.	.
Cn1c(CCC(=O)Nc2cc(S(C)(=O)=O)ccc2Cl)nc2cc(S(=O)(=O)N3CCOCC3)ccc21	45µM	.	.	.	.	.
CCOc1ccccc1NC(=O)Cn1nnc(C(=O)NCc2ccccc2)c1N	.	/	/	/	/	/
O=C(Cn1cncn1)N/N=C/c1ccc(Cl)cc1	.	.	.	.	.	.
CC1(C(=O)NS(=O)(=O)C2CC2)CCCN(C(=O)c2cccc(Cl)c2)C1 (stereo not drawn)	.	.	7.3µM	1.5µM	.	.
CCc1ccc(S(=O)(=O)c2nnn3c2nc(NC(C)C)c2cc(Cl)ccc23)cc1	.	/	?	?	/	/
Clc1ccc(CSc2nnc(-c3ccccn3)n2Cc2ccco2)c(Cl)c1	?	.	?	29µM	.	.
O=C(Nc1ccsc1C(=O)O)c1cccc(Oc2ccccc2)c1	.	.	?	.	.	.
CNC(=O)NC(=O)CCN1CCOC(c2ccc(Br)cc2)C1 (stereo not drawn)	.	/	/	/	/	/
CCc1ccc(NC(=O)c2ccc(-c3ccccc3)s2)cc1	.	/	.	?	/	/
CCCCNC(=O)C1(C)CCN1C(=O)c1ccc2c(c1)C(C)(C)CCC2(C)C (stereo not drawn)	.	.	21µM	13µM	.	.

Screening results deposited in PubChem by National Center for Advancing Translational Sciences (NCATS).
